Reference: the supplement of paper PMC10503962

tested on: Trichuris muris adult worms; test: mean motility score (Paragon pixel variance) of adult worms (arbitrary units); higher = more motile worms, i.e. less anthelmintic effect; extreme values may be limits of the assay; details: 100 µM; 24 h
How it was run: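 Single adult Trichuris muris worms, recovered from infected NOD SCID mice, were exposed to drug at 100 μM (1% v/v DMSO) in 100 μL RPMI-1640 with antibiotics in 96-well plates for 24 h at 37°C and 5% CO2. The plates were then filmed on an automated phenotyping platform. The motility score was calculated through Paragon pixel-variance analysis and averaged across replicate wells, with three worms in three wells per drug on three separate occasions.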

Row | Structure (SMILES) | mean motility score
1 | CCOC(=O)[C@H](CCc1ccccc1)N[C@H]1CCc2ccccc2N(CC(=O)O)C1=O.Cl [benazepril hydrochloride] | 2030
2 | CC(=O)N1CCN(c2ccc(OC[C@@H]3CO[C@@](Cn4ccnc4)(c4ccc(Cl)cc4Cl)O3)cc2)CC1 [ketoconazole] | 1360
3 | CC(C)NCC(O)c1ccc(NS(C)(=O)=O)cc1.Cl (stereo not drawn) [sotalol hydrochloride] | 2900
4 | NS(=O)(=O)Cc1noc2ccccc12 [zonisamide] | 2960
5 | Nc1nc(O)c2ncn(COC(CO)CO)c2n1 [ganciclovir] | 2950
6 | N[C@@H](CO)C(=O)O [serine] | 2250
7 | O=C(O)CNC(=O)c1ccccc1I [iodohippurate] | 3580
8 | C[C@H](O)C(=O)Nc1c(I)c(C(=O)NC(CO)CO)c(I)c(C(=O)NC(CO)CO)c1I [iopamidol] | 2190
9 | COc1ccc2cc(CCC(C)=O)ccc2c1 [nabumetone] | 2720
10 | Cc1ccc(NC(=O)c2ccc(CN3CCN(C)CC3)cc2)cc1Nc1nccc(-c2cccnc2)n1 [imatinib] | 3600
11 | Clc1ccccc1C(c1ccccc1)(c1ccccc1)n1ccnc1 [clotrimazole] | 0
12 | CCCc1nc(C)c2c(=O)nc(-c3cc(S(=O)(=O)N4CCN(CC)CC4)ccc3OCC)[nH]n12 [vardenafil] | 2160
13 | CC(C)(F)C[C@H](N[C@@H](c1ccc(-c2ccc(S(C)(=O)=O)cc2)cc1)C(F)(F)F)C(=O)NC1(C#N)CC1 [odanacatib] | 3560
14 | Cl.Clc1ccccc1CN1CCc2sccc2C1 [ticlopidine hydrochloride] | 663
15 | COCCOC(=O)C1=C(C)NC(C)=C(C(=O)OC(C)C)C1c1cccc([N+](=O)[O-])c1 (stereo not drawn) [nimodipine] | 112
16 | Nc1cc(C(F)(F)F)c(-c2cc(N3CCOCC3)nc(N3CCOCC3)n2)cn1 [buparlisib] | 3960
17 | Cc1ccccc1C(OCCN(C)C)c1ccccc1.Cl (stereo not drawn) [orphenadrine hydrochloride] | 1810
18 | OCCN(CCO)c1nc(N2CCCCC2)c2nc(N(CCO)CCO)nc(N3CCCCC3)c2n1 [dipyridamole] | 2870
19 | FC(F)(F)C(F)(F)C(F)(F)C(F)(F)C(F)(F)C(F)(F)C(F)(F)C(F)(F)Br [perflubron] | 1630

Row | Structure (SMILES) | mean motility score
20 | COc1ccc2c(c1)c(CC(=O)O)c(C)n2C(=O)c1ccc(Cl)cc1 [indomethacin] | 2460
21 | COc1ccc(CCN(C)CCCC(C#N)(c2ccc(OC)c(OC)c2)C(C)C)cc1OC (stereo not drawn) [verapamil] | 3440
22 | Cc1onc(-c2ccccc2)c1-c1ccc(S(N)(=O)=O)cc1 [valdecoxib] | 3610
23 | CNC1(C)[C@H]2CC[C@H](C2)C1(C)C.Cl (stereo partly drawn) [mecamylamine hydrochloride] | 3150
24 | CCCCCNC(=N)N/N=C/c1c[nH]c2ccc(OC)cc12.O=C(O)/C=C\C(=O)O [tegaserod maleate] | 0
25 | CC1=NS(=O)(=O)c2cc(Cl)ccc2N1 [diazoxide] | 3260
26 | COc1cc2nc(N3CCN(C(=O)C4CCCO4)CC3)nc(N)c2cc1OC.Cl (stereo not drawn) [terazosin hydrochloride] | 2970
27 | C=C[C@H]1CN2CC[C@H]1C[C@@H]2[C@@H](O)c1ccnc2ccc(OC)cc12 [quinidine] | 1610
28 | N#Cc1ccc(C(c2ccc(C#N)cc2)n2cncn2)cc1 [letrozole] | 4830
29 | NC(=O)c1ncn([C@@H]2O[C@H](CO)[C@@H](O)[C@H]2O)c1O [mizoribine] | 2990
30 | O=P(O)(O)C(O)(Cn1ccnc1)P(=O)(O)O [zoledronic acid] | 1210
31 | CC(=O)Oc1ccc(C(c2ccc(OC(C)=O)cc2)c2ccccn2)cc1 [bisacodyl] | 2870
32 | Cn1cnc2c(F)c(Nc3ccc(Br)cc3Cl)c(C(=O)NOCCO)cc21 [selumetinib] | 3500
33 | CC(=O)OC[C@H]1O[C@@H](n2ncc(=O)[nH]c2=O)[C@H](OC(C)=O)[C@@H]1OC(C)=O [azaribine] | 3970
34 | COC(=O)C1=C(C)NC(C)=C(C(=O)OC)C1c1ccccc1[N+](=O)[O-] [nifedipine] | 1260
35 | CN(C)CCCOc1nn(Cc2ccccc2)c2ccccc12.Cl [benzydamine hydrochloride] | 3530
36 | CN(C)[C@@H]1C(O)=C(C(N)=O)C(=O)[C@@]2(O)C(O)=C3C(=O)c4c(O)cccc4[C@@](C)(O)[C@H]3[C@H](O)[C@@H]12 [oxytetracycline] | 2120
37 | Cl.Fc1ccc([C@@H]2CCNC[C@H]2COc2ccc3c(c2)OCO3)cc1 [paroxetine hydrochloride] | 1300
38 | CCCc1nc2c(C)cc(-c3nc4ccccc4n3C)cc2n1Cc1ccc(-c2ccccc2C(=O)O)cc1 [telmisartan] | 1900
